In PubChem BioAssay:
Records with an inconclusive call do not appear. The source made the active and inactive calls.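 How the source made its calls, unless noted: active means percent response above 42, roughly 3 SD of non-fluorescent test compounds; inactive means the rest.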

Columns and labels:
[1] = yeast TOR pathway RPL19A-GFP modulators, primary screen, cell-based, S. cerevisiae, multiplex flow cytometry (AID 1862; in the data active means percent of DMSO control GFP below about 86%;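 further: lower values mimic rapamycin by blocking the RPL19A rise seen in DMSO cells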); details: S. cerevisiae RPL19A-GFP strain, flow cytometry fluorescence, 3 h; at 10 µM; stronger effect = lower value
[2] = modulators of MEP2-GFP levels in yeast, primary screen, S. cerevisiae, multiplex flow cytometry (AID 1867;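 active means GFP response, as percent of the DMSO control, above the screen-wide mean plus 3 SD, about 139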;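 further: median GFP channel fluorescence of barcode-gated MEP2-GFP cells measured by flow cytometry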); details: S. cerevisiae MEP2-GFP strain, 3 h, at 10 µM, stronger effect = higher value, 100% means same as DMSO wells
[3] = modulators of CIT2-GFP expression in yeast, primary screen, S. cerevisiae, GFP fusion, multiplex flow cytometry (AID 1870;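 active means percent response above a set limit, the screen-wide mean plus 3 SD, cut at about 130% in these data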;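 further: barcoded CIT2-GFP strain pooled with four other GFP strains with rapamycin as positive control; median GFP fluorescence per well over plate mean of DMSO wells so 100% = DMSO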); details: 3 h, at 10 µM, stronger effect = higher value
[4] = modulators of LAP4-GFP expression in yeast, primary screen, S. cerevisiae, multiplex flow cytometry (AID 1873;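 active means GFP signal, as percent of the solvent control, above the screen mean plus 3 SD, about 149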); details: 3 h, at 10 µM, stronger effect = higher value
[5] = modulators of AGP1-GFP expression in yeast TOR pathway, primary screen, cell-based, multiplex flow cytometry, S. cerevisiae (AID 1887;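 active means GFP signal above the screen-wide mean plus 3 SD, that is over about 124.5% of the solvent control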;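 further: AGP1-GFP fusion strain of S. cerevisiae within a five-strain barcoded multiplex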); details: 3 h, at 10 µM, stronger effect = higher value
[6] = inhibitors of CD8+ T cell-vesicle binding, pilot screen, LFA-1/ICAM-1 modulator project, MLPCN validation set, flow cytometry (AID 2523;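 active means response below a set limit, under 55% cells CD8-positive and vesicle-bound, and CD8 cells' 90th-percentile brightness under 279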;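 on vesicle binding response: mean PE anti-B7-1 fluorescence of CD8+ cells relative to row control; 100% = QL9-loaded vesicles with DMSO vehicle in the same plate row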); details: 2C mouse CD8+ T cells, at 7 µM, stronger effect = lower value; double positive events: measured here: CD8+/vesicle+ event percentage
[7] = target: Integrin beta-1 (Homo sapiens) + Integrin alpha-4 (Homo sapiens) (UniProt P13612+P05556); experiment: inhibition of HUTS-21 binding to VLA-4, pilot screen, VLA-4 allosteric modulator project, U937 cells, HUTS-21 mAb, flow cytometry, validation set (AID 2674;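 active means inhibition above 50%, about 3 SD of the validation set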;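 further: antibody binding induced by the VLA-4 ligand LDV present at three times its Kd; 0% = LDV ligand with antibody and no compound and 100% = antibody without LDV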); details: HUTS-21 LIBS mAb binding, at 6.7 µM, stronger effect = higher value, binding induced by LDV ligand
[8] = superoxide lowering in aged yeast cells, pilot screen, validation compound set (AID 2706;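 active means superoxide response below 65% of plate, a cut near 3 SD across the whole screen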;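 further: yeast exposed to compound for one week at 30 degrees C before staining; 100% = mean of all compound wells on the same plate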); details: S. cerevisiae aging, superoxide DHE fluorescence; at 10 µM; stronger effect = lower value
[9] = target: Beta-adrenergic receptor kinase 1 (Homo sapiens) (UniProt P25098); experiment: GRK2 binders displacing RNA aptamer, biochemical, validation, human GRK2, bead flow cytometry (AID 488806;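 active means aptamer binding inhibition above 30%, about 3 SD of noise from non-fluorescent compounds; inactive means inhibition at or below 30%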); details: bead-bound GRK2, FAM-aptamer displacement, at 10 µM, stronger effect = higher value
[10] = target: Beta-2 adrenergic receptor (Homo sapiens) (UniProt P07550); experiment: beta2AR agonists driving receptor internalization, pilot screen, cell-based, FAP fluorogen, flow cytometry, validation set (AID 504459); details: Am2.2-beta2AR cells, FAP surface receptor flow cytometry; at 10 µM; stronger effect = higher value;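 further: agonist-driven loss of surface beta2AR via internalization measured by FAP dye flow cytometry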
[11] = target: AP-2 complex subunit beta (Homo sapiens) (UniProt P63010); experiment: inhibitors of arrestin peptide binding to AP2, pilot screen, biochemical, validation set, GST-AP2 beads, flow cytometry (AID 504541;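 active means inhibition above 54%, about 3 SD of non-fluorescent compounds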;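 further: AP2 carries R879A mutation and is captured from E. coli lysate; bead-bound FITC arrestin peptide fluorescence measuring arrestin peptide binding to AP2; 0% = DMSO wells and 100% = excess unlabeled arrestin peptide control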); details: FITC arrestin peptide, at 10 µM, stronger effect = higher value, AP2 beta2 appendage fragment, R879A mutant
[12] = yeast V-ATPase proton transport modulators, S. cerevisiae, pHLuorin, HTS validation (AID 504600; in the data active means response above about 15%;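 further: plate controls were DMSO for no effect and reference compound for full effect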); details: S. cerevisiae pHLuorin cytosolic pH, at 10 µM, stronger effect = higher value
[13] = tested on: anti-desmoglein-3 scFv antibody binding to human DSG3; experiment: inhibitors of anti-DSG3 scFv binding to DSG3, pilot screen, biochemical, validation compound set, bead-based, flow cytometry (AID 588368;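 active means binding below the plate cutoff, the plate median minus 3 SD, with a reading above zero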;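 further: signal is the median channel fluorescence of bead-bound GFP antibody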); details: Protein G beads, DSG3-Fc, scFv-GFP binding, at 10 µM, stronger effect = lower value
[14] = inhibitors of fungal efflux pumps CDR1, CDR2, MDR1, pilot screen, validation compound set, multiplex, phenotypic (AID 588506;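 active means efflux inhibition above 0.42, the validation set average plus 4 SD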;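 further: Nile Red retained in cells so higher fluorescence means more efflux inhibition; 0 = negative control wells and 1 = enniatin B 25 µM full block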); details: S. cerevisiae pump-expressing triplex, Nile Red efflux flow cytometry; at 10 µM; stronger effect = higher value; the pumps come from Candida albicans
[15] = target: ATP-binding cassette sub-family B member 6 (Homo sapiens) (UniProt Q9NP58); experiment: ABCB6 transporter inhibitors, pilot screen, K562-ABCB6 cells, flow cytometry, validation set (AID 588550;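 active means inhibition above the screen-wide mean plus 3 SD, about 51%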;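 further: 0% = DMSO wells and 100% = benzethonium chloride 70 µM positive control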); details: K562-ABCB6 porphyrin accumulation, 1 h, at 10 µM, stronger effect = higher value
[16] = promoters of myeloid differentiation in arrested cells, primary screen, cell-based, GFP/MAC1 double positive, flow cytometry, validation set (AID 588685;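 active means differentiation response of at least 50%, scaled between solvent and reference control, from cells with both markers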;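 further: compound exposure lasts four days before antibody staining and flow analysis; 0% = DMSO wells and 100% = 5 µM fulvestrant positive control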); details: ER-HoxA9 marrow cells, stronger effect = higher value, normalized: vehicle 0, fulvestrant 100

Chain of Beta-2 adrenergic receptor (Homo sapiens) (P07550 whole entry, looked up): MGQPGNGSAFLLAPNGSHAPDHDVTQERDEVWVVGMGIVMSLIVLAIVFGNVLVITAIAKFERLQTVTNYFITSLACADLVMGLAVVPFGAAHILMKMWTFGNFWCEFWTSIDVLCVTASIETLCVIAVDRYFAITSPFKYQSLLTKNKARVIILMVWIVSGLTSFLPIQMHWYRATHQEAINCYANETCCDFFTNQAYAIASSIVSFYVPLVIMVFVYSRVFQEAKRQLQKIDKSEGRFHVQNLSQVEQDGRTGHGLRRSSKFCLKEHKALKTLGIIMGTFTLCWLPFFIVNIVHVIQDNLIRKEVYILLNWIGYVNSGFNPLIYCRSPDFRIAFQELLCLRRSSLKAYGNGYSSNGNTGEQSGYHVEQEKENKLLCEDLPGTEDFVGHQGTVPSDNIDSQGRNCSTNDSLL
Chain of Integrin beta-1 (Homo sapiens) + Integrin alpha-4 (Homo sapiens) (P05556 whole entry, looked up): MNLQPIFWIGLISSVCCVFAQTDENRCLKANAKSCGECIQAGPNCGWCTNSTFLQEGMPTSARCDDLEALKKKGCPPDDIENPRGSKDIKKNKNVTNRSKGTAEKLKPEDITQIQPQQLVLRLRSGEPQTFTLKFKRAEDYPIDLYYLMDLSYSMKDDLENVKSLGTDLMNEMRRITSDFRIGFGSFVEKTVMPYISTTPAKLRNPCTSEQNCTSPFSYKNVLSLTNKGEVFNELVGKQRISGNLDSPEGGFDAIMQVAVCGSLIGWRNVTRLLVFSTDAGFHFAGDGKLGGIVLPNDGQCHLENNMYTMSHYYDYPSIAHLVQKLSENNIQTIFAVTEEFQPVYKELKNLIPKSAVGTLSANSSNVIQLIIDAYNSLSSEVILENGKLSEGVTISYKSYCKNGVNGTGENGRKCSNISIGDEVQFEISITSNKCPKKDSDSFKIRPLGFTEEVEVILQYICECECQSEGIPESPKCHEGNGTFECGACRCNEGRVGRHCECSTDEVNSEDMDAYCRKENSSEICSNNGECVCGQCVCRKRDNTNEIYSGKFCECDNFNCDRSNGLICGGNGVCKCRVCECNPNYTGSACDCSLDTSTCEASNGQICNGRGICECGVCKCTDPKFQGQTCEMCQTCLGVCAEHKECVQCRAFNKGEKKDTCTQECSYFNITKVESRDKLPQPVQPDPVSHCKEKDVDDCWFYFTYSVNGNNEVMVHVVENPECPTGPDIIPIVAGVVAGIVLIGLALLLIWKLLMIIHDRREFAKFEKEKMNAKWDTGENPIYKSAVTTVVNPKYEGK
Chain of Integrin beta-1 (Homo sapiens) + Integrin alpha-4 (Homo sapiens) (P13612 whole entry, looked up): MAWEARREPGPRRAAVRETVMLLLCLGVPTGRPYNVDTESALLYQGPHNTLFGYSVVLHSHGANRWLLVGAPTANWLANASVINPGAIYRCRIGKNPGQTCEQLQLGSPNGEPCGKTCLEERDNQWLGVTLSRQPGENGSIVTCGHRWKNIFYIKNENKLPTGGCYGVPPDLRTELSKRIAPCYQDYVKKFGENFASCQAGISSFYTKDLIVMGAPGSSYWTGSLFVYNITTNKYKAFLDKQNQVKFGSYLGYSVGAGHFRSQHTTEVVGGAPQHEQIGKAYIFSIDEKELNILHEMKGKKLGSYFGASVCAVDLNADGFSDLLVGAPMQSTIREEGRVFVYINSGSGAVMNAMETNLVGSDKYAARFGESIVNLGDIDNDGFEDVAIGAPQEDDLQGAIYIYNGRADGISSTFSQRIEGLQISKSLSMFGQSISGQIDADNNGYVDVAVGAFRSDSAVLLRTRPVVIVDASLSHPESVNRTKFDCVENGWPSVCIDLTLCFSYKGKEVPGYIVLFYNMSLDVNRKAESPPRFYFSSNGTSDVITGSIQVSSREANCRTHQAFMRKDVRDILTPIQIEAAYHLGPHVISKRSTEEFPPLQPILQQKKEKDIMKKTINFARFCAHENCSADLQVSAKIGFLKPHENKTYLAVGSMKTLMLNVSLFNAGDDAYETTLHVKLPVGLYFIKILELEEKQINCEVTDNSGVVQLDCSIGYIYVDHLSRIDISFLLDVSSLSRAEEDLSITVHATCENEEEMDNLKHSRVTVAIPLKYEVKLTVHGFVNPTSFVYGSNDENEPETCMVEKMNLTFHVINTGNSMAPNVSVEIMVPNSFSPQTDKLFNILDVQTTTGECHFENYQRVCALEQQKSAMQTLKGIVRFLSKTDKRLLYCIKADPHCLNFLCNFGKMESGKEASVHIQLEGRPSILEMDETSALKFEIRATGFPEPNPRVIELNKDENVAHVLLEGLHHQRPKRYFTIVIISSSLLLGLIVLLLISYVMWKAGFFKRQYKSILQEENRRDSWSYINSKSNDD
Chain of Beta-adrenergic receptor kinase 1 (Homo sapiens) (P25098 whole entry, looked up): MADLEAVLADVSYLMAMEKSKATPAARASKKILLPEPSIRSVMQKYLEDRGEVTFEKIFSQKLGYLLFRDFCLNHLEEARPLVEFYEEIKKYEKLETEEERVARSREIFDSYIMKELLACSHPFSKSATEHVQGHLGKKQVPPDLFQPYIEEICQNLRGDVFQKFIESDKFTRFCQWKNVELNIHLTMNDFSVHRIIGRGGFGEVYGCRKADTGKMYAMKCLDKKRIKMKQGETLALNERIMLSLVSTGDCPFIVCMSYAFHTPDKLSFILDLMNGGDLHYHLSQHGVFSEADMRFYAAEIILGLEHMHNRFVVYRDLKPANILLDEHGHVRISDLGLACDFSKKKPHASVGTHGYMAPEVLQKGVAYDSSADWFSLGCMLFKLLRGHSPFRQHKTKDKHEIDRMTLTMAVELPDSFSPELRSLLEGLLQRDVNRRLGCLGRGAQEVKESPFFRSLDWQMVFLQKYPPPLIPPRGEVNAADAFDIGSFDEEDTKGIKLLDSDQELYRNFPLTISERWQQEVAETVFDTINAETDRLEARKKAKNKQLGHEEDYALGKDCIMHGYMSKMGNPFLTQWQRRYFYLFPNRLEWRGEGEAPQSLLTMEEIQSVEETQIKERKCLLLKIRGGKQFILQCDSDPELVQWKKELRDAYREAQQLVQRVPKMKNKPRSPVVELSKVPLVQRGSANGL
Chain of ATP-binding cassette sub-family B member 6 (Homo sapiens) (Q9NP58 whole entry, looked up): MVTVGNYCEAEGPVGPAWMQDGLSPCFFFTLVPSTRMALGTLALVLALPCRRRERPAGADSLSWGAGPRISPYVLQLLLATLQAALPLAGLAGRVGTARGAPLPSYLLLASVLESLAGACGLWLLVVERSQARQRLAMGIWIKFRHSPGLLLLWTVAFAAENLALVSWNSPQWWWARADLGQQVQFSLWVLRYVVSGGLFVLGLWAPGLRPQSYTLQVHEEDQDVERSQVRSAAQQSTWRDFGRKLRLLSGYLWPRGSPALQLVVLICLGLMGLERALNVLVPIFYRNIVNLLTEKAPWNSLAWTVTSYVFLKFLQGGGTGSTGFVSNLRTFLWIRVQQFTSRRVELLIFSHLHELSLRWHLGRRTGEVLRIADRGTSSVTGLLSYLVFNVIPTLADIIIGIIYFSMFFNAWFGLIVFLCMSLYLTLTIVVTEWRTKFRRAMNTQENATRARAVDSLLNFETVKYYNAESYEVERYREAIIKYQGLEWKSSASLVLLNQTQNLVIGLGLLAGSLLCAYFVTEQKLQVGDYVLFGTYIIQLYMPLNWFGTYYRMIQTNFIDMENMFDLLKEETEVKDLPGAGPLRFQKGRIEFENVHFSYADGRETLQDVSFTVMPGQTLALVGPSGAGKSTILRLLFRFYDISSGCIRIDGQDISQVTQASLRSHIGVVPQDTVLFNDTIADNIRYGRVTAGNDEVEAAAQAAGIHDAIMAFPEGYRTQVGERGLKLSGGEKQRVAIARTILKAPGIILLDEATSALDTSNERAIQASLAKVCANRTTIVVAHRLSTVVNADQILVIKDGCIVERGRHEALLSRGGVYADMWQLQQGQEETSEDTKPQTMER
Chain of AP-2 complex subunit beta (Homo sapiens) (P63010 whole entry, looked up, the tested form may be a part, one chain of several): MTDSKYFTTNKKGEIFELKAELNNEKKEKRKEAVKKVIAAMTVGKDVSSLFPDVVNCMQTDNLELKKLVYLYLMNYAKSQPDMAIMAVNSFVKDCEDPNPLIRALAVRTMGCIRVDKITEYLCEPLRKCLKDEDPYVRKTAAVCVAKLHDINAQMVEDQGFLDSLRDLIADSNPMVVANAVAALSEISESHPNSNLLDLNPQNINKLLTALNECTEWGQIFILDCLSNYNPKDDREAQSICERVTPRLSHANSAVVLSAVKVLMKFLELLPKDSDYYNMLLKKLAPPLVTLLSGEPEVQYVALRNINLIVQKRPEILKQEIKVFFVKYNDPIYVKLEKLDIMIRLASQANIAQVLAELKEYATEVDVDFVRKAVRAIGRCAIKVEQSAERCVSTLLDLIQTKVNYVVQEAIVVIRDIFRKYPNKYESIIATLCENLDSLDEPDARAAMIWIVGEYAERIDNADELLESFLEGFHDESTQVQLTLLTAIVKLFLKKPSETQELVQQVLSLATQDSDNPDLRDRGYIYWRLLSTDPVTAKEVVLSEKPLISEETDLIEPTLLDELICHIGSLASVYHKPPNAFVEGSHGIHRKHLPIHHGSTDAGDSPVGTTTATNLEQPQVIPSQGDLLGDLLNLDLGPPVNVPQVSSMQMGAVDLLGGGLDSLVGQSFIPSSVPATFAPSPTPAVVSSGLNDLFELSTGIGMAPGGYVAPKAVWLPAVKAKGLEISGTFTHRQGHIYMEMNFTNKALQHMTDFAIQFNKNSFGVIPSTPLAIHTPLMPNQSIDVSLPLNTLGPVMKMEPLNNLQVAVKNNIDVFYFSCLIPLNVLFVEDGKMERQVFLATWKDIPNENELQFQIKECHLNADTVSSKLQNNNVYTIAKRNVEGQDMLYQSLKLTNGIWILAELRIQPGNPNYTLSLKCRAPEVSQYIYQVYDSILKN

Cn1c(=O)c2c(ncn2CCO)n(C)c1=O
inactive: percent of DMSO control GFP [1] 102% | GFP response vs DMSO [2] 112% | percent response of DMSO control [3] 116% | GFP response vs DMSO [4] 88.6% | GFP response, % of DMSO [5] 101% | vesicle binding response [6] 250% | inhibition [7] -32.3% | superoxide response (% of plate) [8] 98.5% | aptamer binding inhibition [9] -2% | response [10] 15.1% | inhibition [11] -1.93% | response [12] 0.08% | binding (% of control) [13] 106% | efflux inhibition (fraction of control) [14] -0.17 | inhibition [15] 6% | differentiation response [16] 1.64%
63.6%: double positive events [6]

COc1ccc(C(=O)Nc2ncc3c(n2)CC(C)CC3=O)cc1 (stereo not given)
48.3%: double positive events [6]
inactive: percent of DMSO control GFP [1] 98% | GFP response vs DMSO [2] 105% | percent response of DMSO control [3] 105% | GFP response vs DMSO [4] 110% | GFP response, % of DMSO [5] 104% | vesicle binding response [6] 83.7% | inhibition [7] -12.7% | superoxide response (% of plate) [8] 99.5% | aptamer binding inhibition [9] -2% | response [10] 2.81% | response [12] -6.31% | binding (% of control) [13] 95.3% | efflux inhibition (fraction of control) [14] 0.01 | inhibition [15] 15% | differentiation response [16] -7.2%
active: inhibition [11] 61.9%

CC(=O)OC(CC(=O)O)C[N+](C)(C)C (stereo not given)
65%: double positive events [6]
inactive: percent of DMSO control GFP [1] 100% | GFP response vs DMSO [2] 103% | percent response of DMSO control [3] 95.4% | GFP response vs DMSO [4] 92.7% | GFP response, % of DMSO [5] 97.6% | vesicle binding response [6] 243% | inhibition [7] -17.1% | superoxide response (% of plate) [8] 103% | aptamer binding inhibition [9] 2% | response [10] -0.16% | inhibition [11] 14.1% | response [12] -2.66% | binding (% of control) [13] 97.1% | efflux inhibition (fraction of control) [14] 0.02 | inhibition [15] 10% | differentiation response [16] -8.55%

CCOc1ccc(C(=O)NC(C)C2COc3ccccc3O2)cc1 (stereo not given)
inactive: percent of DMSO control GFP [1] 99.5% | GFP response vs DMSO [2] 104% | percent response of DMSO control [3] 95.7% | GFP response vs DMSO [4] 110% | GFP response, % of DMSO [5] 106% | vesicle binding response [6] 111% | inhibition [7] 7.4% | superoxide response (% of plate) [8] 108% | aptamer binding inhibition [9] 6% | response [10] -18% | inhibition [11] -0.3% | response [12] -8.02% | binding (% of control) [13] 106% | efflux inhibition (fraction of control) [14] -0.17 | inhibition [15] 1% | differentiation response [16] 4.86%
61.2%: double positive events [6]

Cn1c(=S)n(C)c2ccccc21
61.4%: double positive events [6]
inactive: percent of DMSO control GFP [1] 99.2% | GFP response vs DMSO [2] 104% | percent response of DMSO control [3] 94.4% | GFP response vs DMSO [4] 110% | GFP response, % of DMSO [5] 104% | vesicle binding response [6] 264% | inhibition [7] 16.8% | superoxide response (% of plate) [8] 104% | aptamer binding inhibition [9] 3% | response [10] 25.9% | inhibition [11] 0.89% | response [12] -1.79% | binding (% of control) [13] 105% | efflux inhibition (fraction of control) [14] 0.08 | inhibition [15] 7% | differentiation response [16] -4%

CCCC(=O)Nc1ccccc1NC(C)=O
65.9%: double positive events [6]
inactive: percent of DMSO control GFP [1] 101% | GFP response vs DMSO [2] 102% | percent response of DMSO control [3] 108% | GFP response vs DMSO [4] 99.1% | GFP response, % of DMSO [5] 104% | vesicle binding response [6] 170% | inhibition [7] -9.13% | superoxide response (% of plate) [8] 111% | aptamer binding inhibition [9] 1% | response [10] 5.03% | inhibition [11] -1.46% | response [12] 0.04% | binding (% of control) [13] 95.1% | inhibition [15] 0% | differentiation response [16] -1.65%
active: efflux inhibition (fraction of control) [14] 1.13

COc1ccc(OC(C)C(=O)Nc2ccc([N+](=O)[O-])cc2)cc1 (stereo not given)
65.7%: double positive events [6]
inactive: percent of DMSO control GFP [1] 102% | GFP response vs DMSO [2] 107% | percent response of DMSO control [3] 99.7% | GFP response vs DMSO [4] 114% | GFP response, % of DMSO [5] 97.5% | vesicle binding response [6] 249% | inhibition [7] 0.25% | superoxide response (% of plate) [8] 103% | aptamer binding inhibition [9] -3% | response [10] 1.65% | inhibition [11] -7.72% | response [12] 3.86% | binding (% of control) [13] 103% | efflux inhibition (fraction of control) [14] -0.21 | inhibition [15] 5% | differentiation response [16] 13%

Cc1cc(-c2nn(-c3ccccc3F)cc2CN2CCCC(O)C2)c(C)s1 (stereo not given)
inactive: percent of DMSO control GFP [1] 97.6% | GFP response vs DMSO [2] 101% | percent response of DMSO control [3] 97.7% | GFP response vs DMSO [4] 117% | GFP response, % of DMSO [5] 107% | vesicle binding response [6] 148% | inhibition [7] 5.69% | superoxide response (% of plate) [8] 84.2% | aptamer binding inhibition [9] -2% | response [10] -40.3% | inhibition [11] -12.6% | response [12] -5.22% | binding (% of control) [13] 103% | efflux inhibition (fraction of control) [14] -0.04 | inhibition [15] 0% | differentiation response [16] -13.9%
56.6%: double positive events [6]

CC[N+](C)(C)c1cccc(O)c1
active: aptamer binding inhibition [9] 56%
57.5%: double positive events [6]
inactive: percent of DMSO control GFP [1] 103% | GFP response vs DMSO [2] 99.3% | percent response of DMSO control [3] 112% | GFP response vs DMSO [4] 97.3% | GFP response, % of DMSO [5] 102% | vesicle binding response [6] 123% | inhibition [7] -0.45% | superoxide response (% of plate) [8] 90.1% | response [10] -3.94% | inhibition [11] -0.12% | response [12] -0.97% | binding (% of control) [13] 103% | efflux inhibition (fraction of control) [14] -0.17 | inhibition [15] -7% | differentiation response [16] 7.09%

CCNC(=O)C(Cc1ccccc1)NC(=O)OCc1ccccc1 (stereo not given)
inactive: percent of DMSO control GFP [1] 101% | GFP response vs DMSO [2] 103% | percent response of DMSO control [3] 99.6% | GFP response vs DMSO [4] 117% | GFP response, % of DMSO [5] 106% | vesicle binding response [6] 367% | inhibition [7] 19.3% | superoxide response (% of plate) [8] 112% | aptamer binding inhibition [9] 2% | response [10] -19.9% | inhibition [11] 1.34% | response [12] 0.55% | binding (% of control) [13] 108% | efflux inhibition (fraction of control) [14] 0 | inhibition [15] 6% | differentiation response [16] -12.9%
62.5%: double positive events [6]
